Measurements: ChEMBL document CHEMBL1961873, “Compounds: GSK PKIS; Assays: Nanosyn kinase panel” (2012)

Tests used:
[1] = tested on: Epidermal growth factor receptor (Homo sapiens), P00533 [T790M]; conditions: at 1 µM
[2] = tested on: Epidermal growth factor receptor (Homo sapiens), P00533 [L858R,T790M]; conditions: at 0.1 µM
[3] = tested on: Epidermal growth factor receptor (Homo sapiens), P00533 [L858R,T790M]; conditions: at 1 µM
[4] = molecular target: Ephrin type-A receptor 2 (Homo sapiens) (UniProt P29317); conditions: at 0.1 µM
[5] = molecular target: Ephrin type-A receptor 2 (Homo sapiens) (UniProt P29317); conditions: at 1 µM
[6] = molecular target: T1, Ephrin type-A receptor 3 (Homo sapiens) (UniProt P29320); conditions: at 0.1 µM
T1 sequence (whole entry): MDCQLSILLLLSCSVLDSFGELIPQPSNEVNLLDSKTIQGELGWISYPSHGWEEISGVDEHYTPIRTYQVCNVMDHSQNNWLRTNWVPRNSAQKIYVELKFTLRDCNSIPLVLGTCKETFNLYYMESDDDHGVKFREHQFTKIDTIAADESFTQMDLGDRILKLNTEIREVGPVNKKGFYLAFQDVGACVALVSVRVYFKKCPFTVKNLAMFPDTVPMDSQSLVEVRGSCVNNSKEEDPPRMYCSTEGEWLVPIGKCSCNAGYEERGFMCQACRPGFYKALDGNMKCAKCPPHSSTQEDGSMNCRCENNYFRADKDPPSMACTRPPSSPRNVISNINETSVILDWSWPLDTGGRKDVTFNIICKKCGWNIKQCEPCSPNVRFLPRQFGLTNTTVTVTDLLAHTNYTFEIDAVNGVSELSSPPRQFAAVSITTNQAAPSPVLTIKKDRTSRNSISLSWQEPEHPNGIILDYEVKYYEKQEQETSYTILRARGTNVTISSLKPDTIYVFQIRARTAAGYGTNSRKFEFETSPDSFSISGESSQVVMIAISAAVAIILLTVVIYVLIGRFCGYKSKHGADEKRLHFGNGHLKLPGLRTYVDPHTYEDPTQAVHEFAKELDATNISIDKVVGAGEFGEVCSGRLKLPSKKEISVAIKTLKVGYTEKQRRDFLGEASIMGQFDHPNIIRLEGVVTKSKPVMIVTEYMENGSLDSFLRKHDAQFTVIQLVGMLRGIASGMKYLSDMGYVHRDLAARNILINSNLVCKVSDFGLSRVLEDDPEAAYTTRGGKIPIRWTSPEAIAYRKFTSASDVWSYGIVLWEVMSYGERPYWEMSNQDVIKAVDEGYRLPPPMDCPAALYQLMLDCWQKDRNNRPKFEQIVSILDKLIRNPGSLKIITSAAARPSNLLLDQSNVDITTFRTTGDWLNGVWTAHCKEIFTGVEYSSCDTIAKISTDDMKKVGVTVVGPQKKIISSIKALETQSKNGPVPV

[7] = molecular target: T1, Ephrin type-A receptor 3 (Homo sapiens); conditions: at 1 µM
[8] = molecular target: Ephrin type-A receptor 4 (Homo sapiens) (UniProt P54764); conditions: at 0.1 µM
[9] = molecular target: Ephrin type-A receptor 4 (Homo sapiens) (UniProt P54764); conditions: at 1 µM
[10] = molecular target: T2, Ephrin type-B receptor 2 (Homo sapiens) (UniProt P29323); conditions: at 0.1 µM
T2 sequence (whole entry): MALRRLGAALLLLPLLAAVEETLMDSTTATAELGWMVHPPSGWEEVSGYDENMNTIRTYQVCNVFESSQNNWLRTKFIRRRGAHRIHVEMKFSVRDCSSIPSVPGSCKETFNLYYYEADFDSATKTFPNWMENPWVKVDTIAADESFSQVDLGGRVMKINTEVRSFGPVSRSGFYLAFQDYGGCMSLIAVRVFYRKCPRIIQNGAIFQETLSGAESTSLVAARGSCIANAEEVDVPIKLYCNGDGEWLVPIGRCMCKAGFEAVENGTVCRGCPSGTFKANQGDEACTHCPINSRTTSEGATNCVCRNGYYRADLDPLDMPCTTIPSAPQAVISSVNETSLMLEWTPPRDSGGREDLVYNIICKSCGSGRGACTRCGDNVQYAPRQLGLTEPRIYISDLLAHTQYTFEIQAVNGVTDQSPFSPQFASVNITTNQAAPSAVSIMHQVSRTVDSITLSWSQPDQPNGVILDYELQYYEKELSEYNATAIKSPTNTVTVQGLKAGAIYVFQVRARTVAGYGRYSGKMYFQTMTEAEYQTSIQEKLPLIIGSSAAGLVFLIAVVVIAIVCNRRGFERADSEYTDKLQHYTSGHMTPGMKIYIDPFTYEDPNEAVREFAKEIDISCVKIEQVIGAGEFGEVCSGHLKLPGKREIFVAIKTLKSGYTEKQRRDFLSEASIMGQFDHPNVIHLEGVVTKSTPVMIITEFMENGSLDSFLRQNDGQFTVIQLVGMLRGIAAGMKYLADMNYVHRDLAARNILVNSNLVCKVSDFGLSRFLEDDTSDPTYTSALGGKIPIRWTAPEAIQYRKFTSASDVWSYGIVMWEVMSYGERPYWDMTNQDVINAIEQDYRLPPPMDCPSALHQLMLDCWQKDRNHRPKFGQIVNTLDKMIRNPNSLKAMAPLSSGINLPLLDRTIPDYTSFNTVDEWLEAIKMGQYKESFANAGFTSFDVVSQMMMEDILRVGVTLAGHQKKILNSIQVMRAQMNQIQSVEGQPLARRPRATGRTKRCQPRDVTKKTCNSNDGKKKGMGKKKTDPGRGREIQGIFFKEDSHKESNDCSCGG

[11] = molecular target: T2, Ephrin type-B receptor 2 (Homo sapiens); conditions: at 1 µM
[12] = molecular target: T3, Ephrin type-B receptor 3 (Homo sapiens) (UniProt P54753); conditions: at 0.1 µM
T3 sequence (whole entry): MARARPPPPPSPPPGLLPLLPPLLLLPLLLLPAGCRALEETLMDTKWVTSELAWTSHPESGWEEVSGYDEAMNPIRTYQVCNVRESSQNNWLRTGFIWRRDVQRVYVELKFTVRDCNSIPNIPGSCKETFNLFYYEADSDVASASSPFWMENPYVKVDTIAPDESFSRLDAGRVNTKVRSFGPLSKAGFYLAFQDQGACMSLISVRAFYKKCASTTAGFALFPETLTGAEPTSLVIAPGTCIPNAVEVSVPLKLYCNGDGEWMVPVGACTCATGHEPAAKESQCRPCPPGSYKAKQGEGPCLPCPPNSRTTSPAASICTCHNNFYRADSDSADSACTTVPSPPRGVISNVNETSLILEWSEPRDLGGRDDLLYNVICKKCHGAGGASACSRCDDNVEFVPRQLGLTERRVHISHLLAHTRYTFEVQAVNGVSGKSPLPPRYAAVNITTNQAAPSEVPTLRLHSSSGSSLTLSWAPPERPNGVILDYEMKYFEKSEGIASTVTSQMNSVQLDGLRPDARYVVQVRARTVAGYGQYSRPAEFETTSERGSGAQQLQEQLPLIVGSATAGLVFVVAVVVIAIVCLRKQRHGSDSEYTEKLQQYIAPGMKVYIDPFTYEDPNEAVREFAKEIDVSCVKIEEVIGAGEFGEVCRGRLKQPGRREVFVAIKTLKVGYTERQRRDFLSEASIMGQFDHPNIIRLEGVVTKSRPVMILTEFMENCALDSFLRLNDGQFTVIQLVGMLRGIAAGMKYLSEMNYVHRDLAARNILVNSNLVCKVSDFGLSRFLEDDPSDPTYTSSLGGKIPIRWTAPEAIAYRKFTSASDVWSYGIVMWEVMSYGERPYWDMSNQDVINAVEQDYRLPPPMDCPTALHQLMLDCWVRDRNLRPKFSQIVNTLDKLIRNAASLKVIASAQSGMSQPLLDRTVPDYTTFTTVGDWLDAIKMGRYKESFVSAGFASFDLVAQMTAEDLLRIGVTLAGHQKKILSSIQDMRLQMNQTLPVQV

[13] = molecular target: T3, Ephrin type-B receptor 3 (Homo sapiens); conditions: at 1 µM
[14] = molecular target: T4, Ephrin type-B receptor 4 (Homo sapiens) (UniProt P54760); conditions: at 0.1 µM
T4 sequence (whole entry): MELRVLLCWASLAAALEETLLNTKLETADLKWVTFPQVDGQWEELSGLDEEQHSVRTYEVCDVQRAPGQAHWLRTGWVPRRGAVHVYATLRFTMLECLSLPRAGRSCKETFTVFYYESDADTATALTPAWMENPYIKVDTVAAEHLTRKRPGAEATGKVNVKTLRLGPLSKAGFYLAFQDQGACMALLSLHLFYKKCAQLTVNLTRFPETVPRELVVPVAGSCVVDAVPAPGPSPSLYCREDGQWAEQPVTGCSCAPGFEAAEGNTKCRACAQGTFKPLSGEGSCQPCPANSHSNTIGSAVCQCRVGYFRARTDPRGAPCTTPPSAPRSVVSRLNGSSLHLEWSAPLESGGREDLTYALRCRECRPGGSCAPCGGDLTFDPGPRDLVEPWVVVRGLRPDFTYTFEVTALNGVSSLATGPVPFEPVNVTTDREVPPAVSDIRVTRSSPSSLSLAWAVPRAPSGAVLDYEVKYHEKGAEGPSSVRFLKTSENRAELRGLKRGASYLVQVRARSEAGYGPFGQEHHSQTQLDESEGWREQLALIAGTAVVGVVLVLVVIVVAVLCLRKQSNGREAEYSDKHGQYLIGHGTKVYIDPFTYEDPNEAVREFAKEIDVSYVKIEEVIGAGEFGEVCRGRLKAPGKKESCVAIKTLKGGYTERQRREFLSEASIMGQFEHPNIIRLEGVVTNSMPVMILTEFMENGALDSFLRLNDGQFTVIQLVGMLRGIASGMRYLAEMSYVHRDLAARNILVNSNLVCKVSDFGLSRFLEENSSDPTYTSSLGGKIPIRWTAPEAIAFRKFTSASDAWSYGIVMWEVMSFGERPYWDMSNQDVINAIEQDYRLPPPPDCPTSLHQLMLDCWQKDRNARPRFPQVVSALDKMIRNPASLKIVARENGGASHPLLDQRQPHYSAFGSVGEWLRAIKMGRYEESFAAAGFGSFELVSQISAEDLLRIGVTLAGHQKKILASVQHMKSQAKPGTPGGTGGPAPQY

[15] = molecular target: T4, Ephrin type-B receptor 4 (Homo sapiens); conditions: at 1 µM
[16] = molecular target: Receptor tyrosine-protein kinase erbB-2 (Homo sapiens) (UniProt P04626); conditions: at 0.1 µM
[17] = molecular target: Receptor tyrosine-protein kinase erbB-2 (Homo sapiens) (UniProt P04626); conditions: at 1 µM
[18] = molecular target: Receptor tyrosine-protein kinase erbB-4 (Homo sapiens) (UniProt Q15303); conditions: at 0.1 µM
[19] = molecular target: Receptor tyrosine-protein kinase erbB-4 (Homo sapiens) (UniProt Q15303); conditions: at 1 µM
[20] = molecular target: Tyrosine-protein kinase Fer (Homo sapiens) (UniProt P16591); conditions: at 0.1 µM;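 further: reported figures are averaged percent inhibition of FER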

Chain of Epidermal growth factor receptor (Homo sapiens), P00533 [T790M] (P00533 whole entry T790M): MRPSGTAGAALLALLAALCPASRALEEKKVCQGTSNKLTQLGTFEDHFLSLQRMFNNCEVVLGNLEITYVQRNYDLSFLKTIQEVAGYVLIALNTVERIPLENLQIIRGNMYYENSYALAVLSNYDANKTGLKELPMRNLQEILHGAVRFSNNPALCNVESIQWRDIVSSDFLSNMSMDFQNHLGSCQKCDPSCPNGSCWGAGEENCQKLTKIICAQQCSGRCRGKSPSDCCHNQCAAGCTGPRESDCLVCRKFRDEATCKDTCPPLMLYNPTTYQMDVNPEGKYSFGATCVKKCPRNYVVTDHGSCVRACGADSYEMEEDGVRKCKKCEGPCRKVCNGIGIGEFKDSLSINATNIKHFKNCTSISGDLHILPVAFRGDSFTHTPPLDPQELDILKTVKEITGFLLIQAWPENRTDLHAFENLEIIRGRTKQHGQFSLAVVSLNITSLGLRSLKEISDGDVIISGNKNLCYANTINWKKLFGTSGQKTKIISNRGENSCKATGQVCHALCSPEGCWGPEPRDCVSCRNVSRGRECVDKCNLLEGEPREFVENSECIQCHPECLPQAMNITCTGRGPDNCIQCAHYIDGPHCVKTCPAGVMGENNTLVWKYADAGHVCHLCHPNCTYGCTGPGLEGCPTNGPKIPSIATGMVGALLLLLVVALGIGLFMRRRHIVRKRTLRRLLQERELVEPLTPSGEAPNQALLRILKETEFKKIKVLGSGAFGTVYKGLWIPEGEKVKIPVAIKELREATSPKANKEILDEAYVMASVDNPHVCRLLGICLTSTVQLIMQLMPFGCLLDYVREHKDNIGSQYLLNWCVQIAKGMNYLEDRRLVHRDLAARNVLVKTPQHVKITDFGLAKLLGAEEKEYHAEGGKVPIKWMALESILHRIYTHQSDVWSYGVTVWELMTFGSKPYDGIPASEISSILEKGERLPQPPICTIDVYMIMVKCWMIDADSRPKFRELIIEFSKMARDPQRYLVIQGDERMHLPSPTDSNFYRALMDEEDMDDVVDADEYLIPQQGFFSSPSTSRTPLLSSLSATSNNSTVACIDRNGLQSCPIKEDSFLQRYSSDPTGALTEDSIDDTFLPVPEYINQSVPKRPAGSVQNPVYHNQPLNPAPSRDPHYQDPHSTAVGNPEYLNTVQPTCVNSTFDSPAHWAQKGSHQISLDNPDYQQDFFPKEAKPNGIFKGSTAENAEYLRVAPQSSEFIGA
Chain of Receptor tyrosine-protein kinase erbB-4 (Homo sapiens) (Q15303 whole entry): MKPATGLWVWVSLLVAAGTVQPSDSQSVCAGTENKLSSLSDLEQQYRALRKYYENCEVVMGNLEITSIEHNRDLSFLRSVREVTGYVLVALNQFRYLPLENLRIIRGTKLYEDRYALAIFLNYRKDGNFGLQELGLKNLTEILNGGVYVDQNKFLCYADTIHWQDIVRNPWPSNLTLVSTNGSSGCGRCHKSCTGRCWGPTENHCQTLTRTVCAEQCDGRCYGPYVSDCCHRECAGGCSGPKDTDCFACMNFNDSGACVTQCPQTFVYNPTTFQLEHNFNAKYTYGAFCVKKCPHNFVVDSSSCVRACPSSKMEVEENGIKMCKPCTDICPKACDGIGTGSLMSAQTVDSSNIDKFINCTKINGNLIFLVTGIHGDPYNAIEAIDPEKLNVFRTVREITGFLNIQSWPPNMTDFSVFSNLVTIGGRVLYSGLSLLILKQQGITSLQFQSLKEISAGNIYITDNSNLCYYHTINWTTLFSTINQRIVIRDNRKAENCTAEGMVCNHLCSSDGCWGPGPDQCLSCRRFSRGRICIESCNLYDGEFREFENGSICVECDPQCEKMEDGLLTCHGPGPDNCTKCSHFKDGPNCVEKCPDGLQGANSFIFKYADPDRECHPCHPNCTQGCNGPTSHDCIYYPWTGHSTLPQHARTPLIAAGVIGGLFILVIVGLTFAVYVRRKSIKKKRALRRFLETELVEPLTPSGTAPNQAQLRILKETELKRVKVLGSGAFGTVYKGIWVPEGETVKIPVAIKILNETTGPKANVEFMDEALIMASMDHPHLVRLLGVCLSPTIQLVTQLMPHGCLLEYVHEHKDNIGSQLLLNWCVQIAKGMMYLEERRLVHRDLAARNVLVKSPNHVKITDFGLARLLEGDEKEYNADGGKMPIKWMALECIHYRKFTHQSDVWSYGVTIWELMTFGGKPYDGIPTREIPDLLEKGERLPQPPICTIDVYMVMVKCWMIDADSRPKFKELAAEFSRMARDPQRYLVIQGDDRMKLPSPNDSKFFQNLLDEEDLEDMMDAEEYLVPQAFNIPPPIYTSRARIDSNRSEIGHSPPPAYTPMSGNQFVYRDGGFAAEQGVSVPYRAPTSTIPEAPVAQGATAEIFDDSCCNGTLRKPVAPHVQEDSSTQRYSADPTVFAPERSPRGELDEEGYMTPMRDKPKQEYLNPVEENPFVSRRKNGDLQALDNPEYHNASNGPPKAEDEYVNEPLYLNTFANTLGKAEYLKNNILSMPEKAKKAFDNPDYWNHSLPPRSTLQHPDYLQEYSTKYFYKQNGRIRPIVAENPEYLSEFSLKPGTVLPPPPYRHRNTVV
Chain of Epidermal growth factor receptor (Homo sapiens), P00533 [L858R,T790M] (P00533 whole entry T790M/L858R, looked up): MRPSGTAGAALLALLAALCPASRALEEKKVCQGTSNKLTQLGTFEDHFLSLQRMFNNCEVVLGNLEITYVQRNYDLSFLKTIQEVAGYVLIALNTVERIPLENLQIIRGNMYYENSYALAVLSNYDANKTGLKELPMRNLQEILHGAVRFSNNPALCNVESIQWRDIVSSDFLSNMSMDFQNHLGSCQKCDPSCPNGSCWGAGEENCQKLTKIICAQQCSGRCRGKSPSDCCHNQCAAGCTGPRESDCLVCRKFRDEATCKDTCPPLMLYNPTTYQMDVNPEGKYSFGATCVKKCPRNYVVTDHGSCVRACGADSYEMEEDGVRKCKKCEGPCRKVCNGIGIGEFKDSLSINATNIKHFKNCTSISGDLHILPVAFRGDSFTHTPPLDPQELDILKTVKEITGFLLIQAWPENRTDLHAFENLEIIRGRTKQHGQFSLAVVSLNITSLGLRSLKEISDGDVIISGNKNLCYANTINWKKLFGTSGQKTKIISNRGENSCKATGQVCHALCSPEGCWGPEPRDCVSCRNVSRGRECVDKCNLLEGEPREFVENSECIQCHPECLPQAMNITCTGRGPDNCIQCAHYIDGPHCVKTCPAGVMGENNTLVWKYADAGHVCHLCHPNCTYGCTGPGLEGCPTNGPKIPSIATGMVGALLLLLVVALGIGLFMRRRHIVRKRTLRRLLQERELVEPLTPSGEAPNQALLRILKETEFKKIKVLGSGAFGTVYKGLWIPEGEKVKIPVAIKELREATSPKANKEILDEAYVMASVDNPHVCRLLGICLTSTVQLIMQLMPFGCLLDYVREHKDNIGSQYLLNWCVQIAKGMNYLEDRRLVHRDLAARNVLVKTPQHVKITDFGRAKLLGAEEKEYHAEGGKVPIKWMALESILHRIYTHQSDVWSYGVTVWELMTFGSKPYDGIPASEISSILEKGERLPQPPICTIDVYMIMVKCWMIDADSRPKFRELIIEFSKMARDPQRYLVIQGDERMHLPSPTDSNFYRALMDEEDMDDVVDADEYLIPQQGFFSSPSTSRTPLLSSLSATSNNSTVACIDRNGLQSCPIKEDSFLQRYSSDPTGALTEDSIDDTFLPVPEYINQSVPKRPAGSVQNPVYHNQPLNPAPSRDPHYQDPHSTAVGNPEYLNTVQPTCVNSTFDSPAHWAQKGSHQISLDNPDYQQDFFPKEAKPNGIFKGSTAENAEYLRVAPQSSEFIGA
Chain of Ephrin type-A receptor 2 (Homo sapiens) (P29317 whole entry): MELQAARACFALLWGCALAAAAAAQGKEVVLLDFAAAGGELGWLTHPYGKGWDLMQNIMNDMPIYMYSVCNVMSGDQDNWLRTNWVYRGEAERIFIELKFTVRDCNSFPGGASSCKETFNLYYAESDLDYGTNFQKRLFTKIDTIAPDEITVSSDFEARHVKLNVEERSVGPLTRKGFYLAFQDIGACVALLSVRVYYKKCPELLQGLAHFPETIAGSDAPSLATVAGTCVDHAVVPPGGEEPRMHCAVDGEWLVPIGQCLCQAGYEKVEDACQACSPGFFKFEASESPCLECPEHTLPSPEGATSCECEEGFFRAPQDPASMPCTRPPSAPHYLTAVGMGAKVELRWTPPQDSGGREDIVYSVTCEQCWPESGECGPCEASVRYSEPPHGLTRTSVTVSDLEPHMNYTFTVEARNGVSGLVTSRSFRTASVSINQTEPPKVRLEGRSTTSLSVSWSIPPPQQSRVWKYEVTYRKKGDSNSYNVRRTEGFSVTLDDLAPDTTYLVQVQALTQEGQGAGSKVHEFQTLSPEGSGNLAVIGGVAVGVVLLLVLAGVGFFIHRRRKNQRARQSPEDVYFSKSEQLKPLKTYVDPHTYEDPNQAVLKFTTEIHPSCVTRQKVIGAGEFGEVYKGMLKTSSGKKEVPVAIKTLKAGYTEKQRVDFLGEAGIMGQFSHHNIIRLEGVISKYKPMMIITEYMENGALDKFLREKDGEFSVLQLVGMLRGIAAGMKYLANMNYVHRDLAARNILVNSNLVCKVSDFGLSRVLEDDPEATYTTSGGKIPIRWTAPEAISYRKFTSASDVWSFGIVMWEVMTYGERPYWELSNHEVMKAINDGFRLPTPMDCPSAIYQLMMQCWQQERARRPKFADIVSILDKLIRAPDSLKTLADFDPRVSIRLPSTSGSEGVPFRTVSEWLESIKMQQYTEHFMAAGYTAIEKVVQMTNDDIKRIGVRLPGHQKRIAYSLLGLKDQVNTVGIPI

Row | SMILES | inhibition [1] | inhibition [2] | inhibition [3] | inhibition [4] | inhibition [5] | inhibition [6] | inhibition [7] | inhibition [8] | inhibition [9] | inhibition [10] | inhibition [11] | inhibition [12] | inhibition [13] | inhibition [14] | inhibition [15] | inhibition [16] | inhibition [17] | inhibition [18] | inhibition [19] | inhibition [20]
1 | O=C(Nc1n[nH]c2cc(-c3cc(F)ccc3F)ccc12)C1CC1 | 1.25% | 3.1% | 2.41% | -2.28% | -0.08% | 1.66% | 4.19% | 5.23% | 3.94% | 6.32% | 8.75% | 8.17% | 2.98% | 2.32% | 4.67% | 3.32% | 1.51% | 8.07% | 8.44% | 2.98%
2 | NCc1ccc(-n2c(-c3nonc3N)nc3cnccc32)cc1 | 3.16% | 4.81% | 5.05% | 0.49% | 0.85% | 7% | 4.64% | 9.54% | 5.62% | 6.63% | 8.48% | 7.61% | 3.86% | 2.23% | 1.42% | 2.39% | 2.56% | 16.3% | 18% | 3.01%
3 | NC(=O)c1ccc(Oc2nccc(-c3c(-c4ccc(F)cc4)ncn3C3CCNCC3)n2)cc1 | 4.36% | 3.71% | 1.81% | 2.58% | 1.73% | 2.37% | 5.3% | 8.5% | 11% | 8.08% | 4.72% | 4.03% | 3.75% | 3.7% | 3.09% | 3.73% | 3.35% | 5.71% | 8.73% | 7.08%
4 | O=C(Nc1n[nH]c2nc(-c3ccco3)ccc12)C1CC1 | -1.02% | 0.52% | -1.34% | -1.58% | 2.15% | 1.58% | 2.28% | 6.1% | 7.98% | 6.87% | 12.7% | 3.53% | 2.4% | 0.45% | 4.02% | 0.39% | 0.71% | 2.93% | 2% | 0.52%
5 | Fc1ccc(-c2ncn(C3CCNCC3)c2-c2ccnc(Oc3ccc4c(c3)OCO4)n2)cc1 | 6.05% | 1.3% | 7.04% | 3.08% | 2.37% | 3.63% | 10.3% | 11.3% | 15.4% | 10.6% | 16.5% | 5.97% | 3.71% | 1.53% | 3.9% | -0.35% | 12% | 10.6% | 19.3% | 6.11%
6 | Cc1ccc(NC(=O)c2ccoc2)cc1-c1ccc(C(=O)NCC2CC2)cc1 | 0.9% | 2.36% | 1.46% | 0.92% | -0.44% | 1.99% | 2.02% | 5.05% | 6.13% | 2.46% | 5.88% | 3.21% | 3.35% | 0.88% | 0.82% | 5.47% | 5.7% | 8.06% | 10.6% | 0.47%
